{"source": "PubChem BioAssay (Tox21)", "key": {"[1]": {"assay": "qHTS assay to identify small molecule agonists of the sonic hedgehog signaling (Shh) pathway (AID 1259368); also: series mostly up to about 92 µM; nearly all actives have a fitted effect of over 15% in size", "outline": "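Stable NIH/3T3 Gli1-Luc reporter clone; 24 hr cpd exposure after a 4 hr settling period; luminescence endpoint.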"}, "[2]": {"assay": "qHTS assay to identify small molecule antagonists of the sonic hedgehog signaling (Shh) pathway (AID 1259369); also: nearly all actives have a fitted effect of over 45% in size; also: potency is read from the fitted curve at half-maximal effect", "outline": "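Gli1 transcriptional reporter (firefly Luc) in NIH/3T3 background, conditioned-medium activated. 24hr exposure, luminescence endpoint.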"}, "[3]": {"assay": "qHTS assay to identify small molecule agonists of the estrogen receptor beta (ER-beta) signaling pathway - cell viability counter screen (AID 1259380; active = well fitted curve in the direction sought with a large enough effect in the repeat runs; an effect the other way counts as inactive or inconclusive; also: nearly all actives have a fitted effect of over 30% in size)", "outline": "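In this qHTS counter screen, HEK293T cells carrying an ER-beta/UAS beta-lactamase reporter, grown in 2% charcoal-stripped FBS, received compound for 16 hr; ATP-based CellTiter-Glo luminescence was then read after 30 min at room temperature.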"}, "[4]": {"assay": "qHTS assay to identify small molecule antagonists of the estrogen receptor beta (ER-beta) signaling pathway - cell viability counter screen (AID 1259382; active = well fitted curve in the direction sought with a large enough effect in the repeat runs; an effect the other way counts as inactive or inconclusive; also: series mostly up to about 92 µM; nearly all actives have a fitted effect of over 55% in size)", "outline": "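HEK293T ER-beta-UAS-bla, 2% charcoal-stripped FBS; compounds + 1nM E2 16 hr 37C; CellTiter-Glo luminescence, 30 min RT.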"}, "[5]": {"assay": "qHTS assay to identify small molecule agonists or antagonists of the thyroid stimulating hormone receptor (TSHR) signaling pathway - wild type cell line counter screen (AID 1259384)", "outline": "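Wild-type HEK293 cells were plated 18 h at 37 C/5% CO2, pin-dosed with compound plus Ro20-1724 medium, held 30 min at room temperature, then given cAMP-d2 and anti-cAMP-cryptate; fluorescence was read after 1 h. Fifteen concentrations, triplicate.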"}, "[6]": {"biological_target": "Thyrotropin receptor (Homo sapiens) (UniProt P16473)", "sequence (P16473 whole entry, looked up)": "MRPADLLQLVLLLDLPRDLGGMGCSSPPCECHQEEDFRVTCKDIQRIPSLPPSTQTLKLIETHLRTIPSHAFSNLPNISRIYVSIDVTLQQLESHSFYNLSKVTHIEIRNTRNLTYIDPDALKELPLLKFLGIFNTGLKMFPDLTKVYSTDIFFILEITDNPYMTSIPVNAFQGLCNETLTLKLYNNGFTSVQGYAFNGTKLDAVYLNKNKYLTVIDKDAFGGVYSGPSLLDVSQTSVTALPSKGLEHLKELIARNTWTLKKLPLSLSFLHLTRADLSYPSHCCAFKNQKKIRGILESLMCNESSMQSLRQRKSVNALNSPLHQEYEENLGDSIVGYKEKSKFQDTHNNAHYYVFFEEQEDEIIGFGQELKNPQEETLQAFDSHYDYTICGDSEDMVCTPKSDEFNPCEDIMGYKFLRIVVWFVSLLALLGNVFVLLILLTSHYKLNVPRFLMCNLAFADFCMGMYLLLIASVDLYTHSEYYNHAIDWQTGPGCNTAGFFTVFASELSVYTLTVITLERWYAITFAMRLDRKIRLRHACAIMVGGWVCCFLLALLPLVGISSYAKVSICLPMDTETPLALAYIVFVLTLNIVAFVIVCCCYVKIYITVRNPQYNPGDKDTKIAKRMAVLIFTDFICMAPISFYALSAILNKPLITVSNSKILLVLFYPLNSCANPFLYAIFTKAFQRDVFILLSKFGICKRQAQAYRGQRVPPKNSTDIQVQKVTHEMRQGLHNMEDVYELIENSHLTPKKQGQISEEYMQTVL", "assay": "qHTS assay to identify small molecule antagonists of the thyroid stimulating hormone receptor (TSHR) signaling pathway (AID 1259385); also: nearly all actives have a fitted effect of over 20% in size", "outline": "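TSHR-HEK293 cells were plated and held 18 h at 37C/5% CO2, then given compound plus Ro20-1724 and stimulated with TSH at 1.5 ng/mL final. After 30 min at room temperature, cAMP was detected with cAMP-d2/anti-cAMP-cryptate (1 h) by fluorescence.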"}, "[7]": {"assay": "qHTS assay to identify small molecule agonists of the estrogen receptor alpha (ER-alpha) signaling pathway in the presence of an antagonist - cell viability counter screen (AID 1259386; active = well fitted curve in the direction sought with a large enough effect in the repeat runs; an effect the other way counts as inactive or inconclusive; also: series mostly up to about 92 µM; nearly all actives have a fitted effect of over 30% in size)", "outline": "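Steps: 5-day stripped-FBS culture; seed and incubate 24hr; add ICI-182,780 (10.0nM final); pin 15-point compound titration; incubate 22hr at 37C; add CellTiter-Fluor at 21hr; read fluorescence.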"}, "[8]": {"biological_target": "Progesterone receptor (Homo sapiens) (UniProt P06401)", "sequence (P06401 whole entry, looked up)": "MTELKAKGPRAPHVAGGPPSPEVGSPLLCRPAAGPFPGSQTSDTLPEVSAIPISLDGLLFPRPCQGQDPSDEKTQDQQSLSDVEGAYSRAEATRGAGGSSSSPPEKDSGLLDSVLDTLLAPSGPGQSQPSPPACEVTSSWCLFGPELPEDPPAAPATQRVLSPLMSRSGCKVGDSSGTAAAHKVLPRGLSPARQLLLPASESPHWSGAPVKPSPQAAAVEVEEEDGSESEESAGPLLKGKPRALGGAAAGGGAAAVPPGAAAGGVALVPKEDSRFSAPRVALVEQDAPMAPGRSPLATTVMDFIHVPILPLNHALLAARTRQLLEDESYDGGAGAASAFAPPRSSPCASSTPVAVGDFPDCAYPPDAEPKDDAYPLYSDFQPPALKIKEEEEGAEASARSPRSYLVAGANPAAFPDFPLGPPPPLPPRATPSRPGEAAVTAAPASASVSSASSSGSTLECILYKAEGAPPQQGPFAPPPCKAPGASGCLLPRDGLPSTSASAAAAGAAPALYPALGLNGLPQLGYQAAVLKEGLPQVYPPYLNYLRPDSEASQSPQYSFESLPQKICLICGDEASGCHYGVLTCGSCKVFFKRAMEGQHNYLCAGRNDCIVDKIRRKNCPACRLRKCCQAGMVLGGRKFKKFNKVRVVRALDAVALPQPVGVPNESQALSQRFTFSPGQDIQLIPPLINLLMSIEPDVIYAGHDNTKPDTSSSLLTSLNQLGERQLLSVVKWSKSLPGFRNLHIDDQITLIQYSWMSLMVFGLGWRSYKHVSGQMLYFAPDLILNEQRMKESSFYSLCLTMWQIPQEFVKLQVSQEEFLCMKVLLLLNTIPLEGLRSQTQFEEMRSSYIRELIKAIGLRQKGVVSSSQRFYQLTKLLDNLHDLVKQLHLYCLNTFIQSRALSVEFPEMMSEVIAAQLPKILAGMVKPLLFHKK", "assay": "qHTS assay to identify small molecule agonists of the progesterone receptor (PR) signaling pathway (AID 1346784); also: nearly all actives have a fitted effect of over 30% in size", "outline": "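Seed PR-UAS-bla HEK 293T cells (2% charcoal-stripped FBS), incubate 6 hr at 37C; add compounds in DMSO, 16 hr at 37C; add LiveBLAzer B/G substrate, 2 hr RT; read fluorescence intensity.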"}, "[9]": {"biological_target": "Progesterone receptor (Homo sapiens) (UniProt P06401)", "assay": "qHTS assay to identify small molecule antagonists of the progesterone receptor (PR) signaling pathway (AID 1346795; active = well fitted inhibition curve with a large enough effect in the signal ratio in the repeat runs, not every such curve was filed as active; the % refers to the signal ratio)", "outline": "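Screening used a GripTite HEK293T line with PR-responsive UAS-beta-lactamase. Cells were challenged with compound in the presence of 1 nM R5020 final for 16 hr at 37C; B/G FRET substrate, 2 hr room temperature, fluorescence.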"}, "[10]": {"assay": "qHTS assay to identify small molecule antagonists of the progesterone receptor (PR) signaling pathway - cell viability counter screen (AID 1346798; active = well fitted curve in the direction sought with a large enough effect in the repeat runs; an effect the other way counts as inactive or inconclusive; also: series mostly up to about 92 µM; nearly all actives have a fitted effect of over 50% in size)", "outline": "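Measures cytotoxicity in parallel with the PR antagonist reporter read: HEK293T PR-UAS-bla cells get compound and R5020 for 16 hr, and remaining viable cells are quantified by CellTiter-Glo luminescence.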"}, "[11]": {"assay": "qHTS assay to identify small molecule antagonists of the TGF-beta/Smad signaling pathway - cell viability counter screen (AID 1346824; active = well fitted curve in the direction sought with a large enough effect in the repeat runs; an effect the other way counts as inactive or inconclusive; also: nearly all actives have a fitted effect of over 50% in size)", "outline": "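SBE-bla HEK 293T cells were plated overnight at 37 C, then given compounds in DMSO plus TGF-beta1 (added as 0.25 ng/mL solution) for 5 hr. After the bla read, CellTiter-Glo was added to the same wells and luminescence read after 30 min at room temperature.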"}, "[12]": {"assay": "qHTS assay to identify small molecule agonists of the TGF-beta/Smad signaling pathway (AID 1346859; active = well fitted activation curve with a large enough effect in the signal ratio in the repeat runs, not every such curve was filed as active; the % refers to the signal ratio; also: series mostly up to about 77 µM)", "outline": "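Beta-lactamase reporter activity downstream of Smad binding elements was measured in stably transfected HEK 293T cells; compounds were incubated for 5 hr, substrate for 2 hr at room temperature.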"}, "[13]": {"biological_target": "Estrogen receptor (Homo sapiens) (UniProt P03372)", "sequence (P03372 whole entry, looked up)": "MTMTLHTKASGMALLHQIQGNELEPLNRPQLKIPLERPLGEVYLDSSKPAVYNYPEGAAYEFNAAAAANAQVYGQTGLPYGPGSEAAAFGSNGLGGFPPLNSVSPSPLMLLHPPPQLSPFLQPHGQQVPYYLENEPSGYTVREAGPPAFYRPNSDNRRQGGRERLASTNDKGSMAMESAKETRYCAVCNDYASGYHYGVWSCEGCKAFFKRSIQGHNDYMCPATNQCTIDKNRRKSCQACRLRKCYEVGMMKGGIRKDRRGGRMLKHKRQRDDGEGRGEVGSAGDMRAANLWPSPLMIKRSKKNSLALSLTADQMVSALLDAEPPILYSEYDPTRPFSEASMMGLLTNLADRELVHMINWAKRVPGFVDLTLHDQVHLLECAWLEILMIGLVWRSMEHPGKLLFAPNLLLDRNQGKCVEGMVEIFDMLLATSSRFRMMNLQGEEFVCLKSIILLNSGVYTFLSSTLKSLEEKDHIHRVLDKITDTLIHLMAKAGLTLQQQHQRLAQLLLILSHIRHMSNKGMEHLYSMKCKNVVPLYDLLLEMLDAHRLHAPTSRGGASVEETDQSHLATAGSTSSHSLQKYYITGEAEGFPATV", "assay": "qHTS assay to identify small molecule agonists of the estrogen receptor alpha (ER-alpha) signaling pathway in the presence of an antagonist (AID 1259383); also: top concentration of the series differs between compounds; nearly all actives have a fitted effect of over 15% in size", "outline": "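ER-alpha agonism measured under antagonist challenge: 10.0nM ICI-182,780 (final) plus compound, 15 concentrations, 22hr, VM7Luc4E2 ERE-luciferase cells. Read by luminescence.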"}, "[14]": {"assay": "qHTS assay to identify small molecule agonists of the progesterone receptor (PR) signaling pathway - cell viability counter screen (AID 1346799); also: nearly all actives have a fitted effect of over 45% in size", "outline": "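Using the same plates as the PR reporter screen, HEK293T PR-UAS-bla cells received compounds for 16 hr at 37C and were then lysed with CellTiter-Glo; luminescence was read 30 min later at room temperature.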"}, "[15]": {"biological_target": "Thyrotropin-releasing hormone receptor (Homo sapiens) (UniProt P34981)", "sequence (P34981 whole entry, looked up)": "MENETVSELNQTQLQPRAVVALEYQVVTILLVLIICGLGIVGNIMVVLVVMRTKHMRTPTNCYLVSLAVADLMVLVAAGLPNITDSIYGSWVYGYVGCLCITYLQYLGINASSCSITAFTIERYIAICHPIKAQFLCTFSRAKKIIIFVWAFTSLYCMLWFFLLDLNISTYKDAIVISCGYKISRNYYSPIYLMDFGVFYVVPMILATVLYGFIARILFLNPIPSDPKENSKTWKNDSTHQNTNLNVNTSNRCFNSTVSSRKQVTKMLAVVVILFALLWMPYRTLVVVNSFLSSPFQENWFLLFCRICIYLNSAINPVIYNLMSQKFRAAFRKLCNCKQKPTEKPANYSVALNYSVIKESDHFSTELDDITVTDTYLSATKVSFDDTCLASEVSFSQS", "assay": "qHTS assay to identify small molecule antagonists of the thyrotropin-releasing hormone receptor (TRHR) signaling pathway (AID 1346877; active = well fitted inhibition curve with a large enough effect in the repeat runs, not every such curve was filed as active; also: series mostly up to about 51 µM)", "outline": "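Human TRHR in HEK293 cells; inhibition of the intracellular calcium rise triggered by 1 nM TRH was followed by fluorescence over 3 min. Compounds were run at 15 concentrations, three replicates each.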"}, "[16]": {"biological_target": "Estrogen receptor beta (Homo sapiens) (UniProt Q92731)", "sequence (Q92731 whole entry, looked up)": "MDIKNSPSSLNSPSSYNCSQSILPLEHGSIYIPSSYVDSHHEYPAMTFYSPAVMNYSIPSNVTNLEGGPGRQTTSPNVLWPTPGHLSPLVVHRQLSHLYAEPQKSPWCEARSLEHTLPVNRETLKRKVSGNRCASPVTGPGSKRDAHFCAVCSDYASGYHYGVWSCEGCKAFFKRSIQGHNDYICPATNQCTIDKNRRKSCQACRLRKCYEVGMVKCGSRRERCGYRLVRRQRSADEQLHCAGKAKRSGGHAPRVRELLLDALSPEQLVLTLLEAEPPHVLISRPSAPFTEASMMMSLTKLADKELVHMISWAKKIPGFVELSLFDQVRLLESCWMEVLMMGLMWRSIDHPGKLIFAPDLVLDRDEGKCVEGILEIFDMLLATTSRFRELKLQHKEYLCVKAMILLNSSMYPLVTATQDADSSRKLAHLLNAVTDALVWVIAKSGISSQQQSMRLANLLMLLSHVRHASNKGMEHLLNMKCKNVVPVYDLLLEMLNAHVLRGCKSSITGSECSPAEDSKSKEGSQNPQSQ", "assay": "qHTS assay to identify small molecule agonists of the estrogen receptor beta (ER-beta) signaling pathway (AID 1259377; active = well fitted activation curve with a large enough effect in the signal ratio in the repeat runs, not every such curve was filed as active; the % refers to the signal ratio)", "outline": "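Screening used GripTite ER-beta-UAS-bla cells held in 2% charcoal-stripped FBS medium. After overnight (16 hr) compound incubation at 37C, beta-lactamase activity was detected with a FRET substrate by fluorescence.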"}, "[17]": {"biological_target": "Estrogen receptor beta (Homo sapiens) (UniProt Q92731)", "assay": "qHTS assay to identify small molecule antagonists of the estrogen receptor beta (ER-beta) signaling pathway (AID 1259378; active = well fitted inhibition curve with a large enough effect in the signal ratio in the repeat runs, not every such curve was filed as active; the % refers to the signal ratio)", "outline": "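ER-beta-UAS-bla HEK293T (GripTite) cells in 2% charcoal-stripped FBS medium were preincubated 6 hr at 37C, dosed with compound, then stimulated with 1 nM E2 (final) for 16 hr; beta-lactamase reporter read by B/G FRET fluorescence after 2 hr substrate loading.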"}, "[18]": {"assay": "qHTS assay to identify small molecule agonists of the androgen receptor (AR) signaling pathway in the presence of an antagonist - cell viability counter screen (AID 1259379; active = well fitted curve in the direction sought with a large enough effect in the repeat runs; an effect the other way counts as inactive or inconclusive;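 also: MDA-kb2 human breast cancer cells carrying an MMTV luciferase reporter; series mostly up to about 92 µM; nearly all actives have a fitted effect of over 25% in size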)", "outline": "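Counter screen for cell viability run in parallel with the AR agonist-mode luciferase assay. MDA-kb2 cells were co-treated with nilutamide (3.0uM final) and compounds, then incubated 16 hr at 37C, and CellTiter-Fluor fluorescence was measured.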"}, "[19]": {"assay": "qHTS assay to identify small molecule agonists of the TGF-beta/Smad signaling pathway - cell viability counter screen (AID 1346829; active = well fitted curve in the direction sought with a large enough effect in the repeat runs; an effect the other way counts as inactive or inconclusive; also: top concentration of the series differs between compounds; nearly all actives have a fitted effect of over 45% in size)", "outline": "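Here the cytotoxicity of library compounds is measured in SBE-bla HEK 293T cells treated for 5 hr, using CellTiter-Glo added to wells already read for the beta-lactamase reporter.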"}}, "note": "Values without a mark were called inactive. Results filed as inconclusive are left out. A call without a number means that no potency is given here. The source made the active and inactive calls. Unless noted, calls follow the shape of the full dose curve."}
{"smiles": "NS(=O)(=O)c1ccccc1Cl", "values": [{"measurement": "outcome", "setting": "[1]", "value": "inactive"}, {"measurement": "Potency", "setting": "[2]", "value": "inactive"}, {"measurement": "Potency", "setting": "[3]", "value": "inactive"}, {"measurement": "Potency", "setting": "[4]", "value": "inactive"}, {"measurement": "outcome", "setting": "[5]", "value": "inactive"}, {"measurement": "Potency", "setting": "[6]", "value": "inactive"}, {"measurement": "Potency", "setting": "[7]", "value": "inactive"}, {"measurement": "Potency", "setting": "[8]", "value": "inactive"}, {"measurement": "Potency", "setting": "[9]", "value": "inactive"}, {"measurement": "Potency", "setting": "[10]", "value": "inactive"}, {"measurement": "Potency", "setting": "[11]", "value": "inactive"}, {"measurement": "outcome", "setting": "[12]", "value": "inactive"}]}
{"smiles": "OC(CCN1CCCCC1)(c1ccccc1)C1CC2C=CC1C2", "note": "(centres undefined)", "values": [{"measurement": "outcome", "setting": "[1]", "value": "inactive"}, {"measurement": "Potency", "setting": "[2]", "value": "16.8 µM (active)"}, {"measurement": "Potency", "setting": "[4]", "value": "inactive"}, {"measurement": "Potency", "setting": "[13]", "value": "inactive"}, {"measurement": "Potency", "setting": "[7]", "value": "inactive"}, {"measurement": "Potency", "setting": "[8]", "value": "inactive"}, {"measurement": "Potency", "setting": "[9]", "value": "inactive"}, {"measurement": "Potency", "setting": "[10]", "value": "inactive"}, {"measurement": "Potency", "setting": "[14]", "value": "inactive"}, {"measurement": "Potency", "setting": "[11]", "value": "inactive"}, {"measurement": "outcome", "setting": "[12]", "value": "inactive"}, {"measurement": "outcome", "setting": "[15]", "value": "inactive"}]}
{"smiles": "Cc1cc2c(cc1S(N)(=O)=O)S(=O)(=O)CCC2", "values": [{"measurement": "outcome", "setting": "[1]", "value": "inactive"}, {"measurement": "outcome", "setting": "[16]", "value": "inactive"}, {"measurement": "outcome", "setting": "[17]", "value": "inactive"}, {"measurement": "Potency", "setting": "[18]", "value": "inactive"}, {"measurement": "Potency", "setting": "[3]", "value": "inactive"}, {"measurement": "Potency", "setting": "[4]", "value": "inactive"}, {"measurement": "Potency", "setting": "[13]", "value": "inactive"}, {"measurement": "outcome", "setting": "[5]", "value": "inactive"}, {"measurement": "Potency", "setting": "[6]", "value": "inactive"}, {"measurement": "Potency", "setting": "[7]", "value": "inactive"}, {"measurement": "Potency", "setting": "[8]", "value": "inactive"}, {"measurement": "Potency", "setting": "[9]", "value": "inactive"}, {"measurement": "Potency", "setting": "[10]", "value": "inactive"}, {"measurement": "Potency", "setting": "[14]", "value": "inactive"}, {"measurement": "Potency", "setting": "[11]", "value": "inactive"}, {"measurement": "outcome", "setting": "[19]", "value": "inactive"}, {"measurement": "outcome", "setting": "[12]", "value": "inactive"}, {"measurement": "outcome", "setting": "[15]", "value": "inactive"}]}
{"smiles": "Nc1c2c(nc3ccccc13)CCCC2O", "note": "(centres undefined)", "values": [{"measurement": "outcome", "setting": "[1]", "value": "inactive"}, {"measurement": "outcome", "setting": "[16]", "value": "inactive"}, {"measurement": "outcome", "setting": "[17]", "value": "inactive"}, {"measurement": "Potency", "setting": "[3]", "value": "inactive"}, {"measurement": "Potency", "setting": "[4]", "value": "inactive"}, {"measurement": "Potency", "setting": "[13]", "value": "inactive"}, {"measurement": "outcome", "setting": "[5]", "value": "inactive"}, {"measurement": "Potency", "setting": "[6]", "value": "inactive"}, {"measurement": "Potency", "setting": "[7]", "value": "inactive"}, {"measurement": "Potency", "setting": "[8]", "value": "inactive"}, {"measurement": "Potency", "setting": "[9]", "value": "inactive"}, {"measurement": "Potency", "setting": "[10]", "value": "inactive"}, {"measurement": "Potency", "setting": "[14]", "value": "inactive"}, {"measurement": "Potency", "setting": "[11]", "value": "inactive"}, {"measurement": "outcome", "setting": "[19]", "value": "inactive"}, {"measurement": "outcome", "setting": "[12]", "value": "inactive"}, {"measurement": "outcome", "setting": "[15]", "value": "inactive"}]}
